High-throughput results as filed in PubChem BioAssay.
SW480 rerep: inducers of DNA re-replication in SW480 colon cancer cells. SW480 DNA re-replication, Hoechst DNA content imaging, 48 h. Potency, µM (highest dose often 46.1 µM), most hits filed as activators. 340,000 compounds, 1.8% hits; further: nearly all actives have a fitted effect of over 55% in size
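Compounds, transferred as 23 nL by pin tool, were incubated with cells for 48 hr; DNA content per nucleus was then quantified by Hoechst staining and fluorescence plate imaging.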
KB-V1 cytotox: kills drug-selected multidrug resistant KB-V1 cells | KB-V1 MDR cells viability, CellTiter-Glo, 72 h | Potency, µM (doses to about 46.1 µM), usual class: cytotoxic | 400,000 compounds, 3.4% hits | AID 1347076; further: nearly all actives have a fitted effect of over 60% in size
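Potencies derive from concentration-effect curves fitted to normalized luminescence (CellTiter-Glo) of KB-V1 cells treated for 72 h at 37 degrees C in phenol-red-free DMEM containing 10% FBS.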
HT1080 IDH1KD tx: kills HT-1080 cells with IDH1 knockdown; 360,000 compounds, 2% hits; Potency, µM (titrated, usually from 46.1 µM), most hits filed as cytotoxic; HT-1080 IDH1 knockdown viability, ATP luminescence, 48 h; AID 686971
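In this qHTS, HT-1080 cells depleted of IDH1 are exposed for 48 h at 37 °C to compound titrations. Toxicity is scored from CellTiter-Glo luminescence, with DMSO as full viability and medium alone as none.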
HT1080-NT tox: kills 2HG-producing HT-1080-NT fibrosarcoma cells. Potency, µM (top dose mostly 46.1 µM), actives largely listed as cytotoxic. 360,000 compounds, 1.6% hits. HT-1080-NT fibrosarcoma viability, CellTiter-Glo ATP luminescence, 48 h. AID 686970;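 further: NT is the 2HG producing partner of a matched IDH1 knockdown line; nearly all actives have a fitted effect of over 55% in size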
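A 48-hour cytotoxicity screen used HT-1080-NT cells plated 2 hours before compound delivery. ATP-based CellTiter-Glo luminescence measured viability, normalized to DMSO and no-cell controls.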
KB-3-1 cytotox: KB-3-1 parental cell cytotoxicity | KB-3-1 viability, CellTiter-Glo ATP luminescence, 72 h | 400,000 compounds, 1.4% hits | Potency, µM (top dose mostly 46.1 µM), hits mostly cytotoxic; further: nearly all actives have a fitted effect of over 60% in size
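Parental KB-3-1 viability, qHTS format: 72 h compound exposure, 37 °C; CellTiter-Glo; media-only wells and DMSO plates as controls; concentration-effect fits on corrected data.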
MCF10A rereplic: inducers of DNA re-replication in MCF 10A breast cells | MCF 10A DNA re-replication, Hoechst nuclear intensity, 48 h | Potency, µM (top dose mostly 46.1 µM), most hits filed as activators | 350,000 compounds, 2.9% hits | AID 624296; further: nearly all actives have a fitted effect of over 50% in size
A number is an active result; . = inactive; ? = inconclusive; / = no result shown; [ ] = dose if it differs, or a comment. This is a sample that favours compounds with a hit; in the whole collection about 7.9% have one here. The call rests on the fitted dose curve; in most records, active means well fitted curve in the direction sought with a large enough effect; inconclusive means small, poorly fitted or top-dose-only effect, or another doubt; inactive means no such curve, though single readings can be large; an effect the other way counts as inactive or inconclusive.

SMILES | SW480 rerep | KB-V1 cytotox | HT1080 IDH1KD tx | HT1080-NT tox | KB-3-1 cytotox | MCF10A rereplic
Cc1nnc(SCc2cc(=O)[nH]c(/N=C(\N)Nc3ccccc3Sc3ccccc3)n2)s1 | . | . | . | . | . | .
COc1ccc(NS(=O)(=O)c2ccc(NC(=O)c3ccc(N(C)S(C)(=O)=O)cc3)cc2)c(OC)c1 | . | . | ? | ? | 4.6µM | .
CCCCOn1c(C)c(C(=O)OCC)c2c3nonc3ccc21 | . | 8.2µM | . | . | . | ?
CC1CCN(CC(=O)Nc2nc(-c3ccccc3)cs2)CC1 | . | . | . | . | . | ?
CCCOc1ccc(C(=O)C(CN2CCCC2)c2ccccc2)cc1 (stereo not given) | ? | ? | 6.5µM | 8.2µM | 23µM | 8.2µM
CCC(C)NC(=O)CSC1=Nc2ccccc2C2=NC(c3ccccc3)C(=O)N12 (stereo not given) | . | 16.4µM | . | . | . | .
Cc1noc(C)c1NC(=O)N(C)C[C@H]1Oc2ccc(NC(=O)Cc3ccccc3)cc2C(=O)N([C@H](C)CO)C[C@@H]1C | . | . | . | . | . | .
Cc1noc(C)c1S(=O)(=O)N(CC(=O)NCCc1ccc(Cl)cc1)c1ccc(C(C)C)cc1 | / | . | / | / | . | /
Nc1nc(SCc2ccccc2)c2ncn(C3CCCO3)c2n1 (stereo not given) | . | . | . | . | . | .
CCOc1ccccc1OCCCC(=O)NNC(=O)c1nn(C)c(=O)c2ccccc12 | . | 23.1µM | . | . | . | .
CCCCn1c(N)c(N(CC(C)C)C(=O)CC2CCCC2)c(=O)[nH]c1=O | . | . | . | . | . | .
COc1ccc(C(=O)NC(=S)Nc2ccc(N3CCOCC3)cc2)cc1Cl | ? | ? | . | . | . | ?
CCOC(=O)C1(C)C=C(Nc2ccc(C(N)=O)cc2)C(=O)N1c1ccccc1 (stereo not given) | / | . | / | / | . | /
Cc1nn(Cc2ccccc2)c(C)c1NC(=O)c1ccc([N+](=O)[O-])cc1[N+](=O)[O-] | 16µM | ? | . | . | . | .
Cc1noc(C)c1COc1ccccc1C(=O)NCCc1ccc(Cl)cc1 | . | ? | . | . | . | .
CC(C)(C)OC(=O)C[C@@H]1C/C=C\C[C@@H](CC(=O)NCCO)C(=O)NC[C@@H](c2ccccc2)OC1=O | . | . | . | ? | . | .
CCN1CCN(S(=O)(=O)c2ccc(S(=O)(=O)NC3CC3)cc2)CC1 | ? | . | . | . | . | .
Clc1ccc(SCCOCCN2CCc3ccccc3C2)cc1 | . | . | ? | 23µM | . | .
Cc1ccc(N(CC(=O)Nc2cccc(Cl)c2C)S(=O)(=O)c2c(C)noc2C)cc1 | / | . | / | / | ? | /
Cc1ccc(S(=O)(=O)N2CCN(c3nc(N(C)c4cc(Cl)ccc4O)nc4ccccc34)CC2)cc1 | / | / | . | . | / | /
COc1ccc2[nH]c(=O)c(CN(CC3CCCO3)S(=O)(=O)c3ccccc3F)cc2c1 (stereo not given) | . | . | . | . | . | .
CCCCn1cnc2c(c(-c3ccccc3)c(-c3ccccc3)n2Cc2ccco2)c1=N | . | . | . | . | . | .
N#Cc1cccc(Nc2c3c(nc4ccccc24)CCC3)c1 | . | . | ? | . | . | ?
CSc1nnc(NC(=O)c2nc(S(=O)(=O)Cc3cccc(C)c3)ncc2Cl)s1 | . | ? | 20.6µM | ? | 16.4µM | 2.06µM
Cn1c(=O)oc2cc(S(=O)(=O)CCC(=O)N3CCN(c4ccccc4F)CC3)ccc21 | . | ? | . | . | . | .
SMILES | SW480 rerep | KB-V1 cytotox | HT1080 IDH1KD tx | HT1080-NT tox | KB-3-1 cytotox | MCF10A rereplic
CC(Sc1nnc(C(C)Oc2ccc(F)cc2)o1)C(=O)NCc1ccc2c(c1)OCO2 (stereo not given) | / | . | . | . | . | /
CC(C)c1nnc(NC(=O)c2nc(S(=O)(=O)Cc3ccc(F)cc3)ncc2Cl)s1 | 1.3µM | . | 23.1µM | 25.9µM | ? | 0.731µM
O=C(NC(=S)Nc1cccc(Cl)c1N1CCCCC1)c1cccs1 | ? | ? | 10µM | 3.5µM | ? | 3.3µM
COc1ccc(NC(=S)NC(=O)c2ccc3c(c2)OCCO3)cc1 | . | . | . | . | . | .
COc1cccc(-c2nnc3sc(C4CCCCC4)nn23)c1 | . | 3.7µM | . | . | ? | ?
Cc1ccc(C2(C)CC(C)(C)N(C(=O)CSc3nnc(C)s3)c3ccccc32)cc1 (stereo not given) | . | ? | ? | ? | ? | ?
COC(=O)c1ccc2nc(-c3cccc(Br)c3)c(CC3CCCCC3)n2c1 | / | 13µM | . | . | ? | /
COc1ccc(/C=N/Nc2cn[nH]c(=O)c2Cl)cc1 | . | ? | . | . | 7.3µM | ?
Cc1c(C)n(C)c2ccc(C(=O)NCCc3ccc(Cl)cc3)cc12 | / | . | / | / | . | /
Cc1ccc(NC(=O)c2cc3nc(-c4ccc5c(c4)OCO5)cc(C(F)(F)F)n3n2)cc1Cl | / | . | / | / | . | /
CCOc1ccccc1C(=O)Nc1cc(C)ccc1NC(=O)c1ccco1 | . | . | . | . | . | .
Cc1ccc2sc3ccc(NC(=O)c4ccccc4Cl)cc3c(=O)c2c1 | 13µM | ? | ? | ? | ? | ?
CC(Sc1nnc(-c2cccs2)n1-c1ccccc1)C(=O)NCc1ccc2c(c1)OCO2 (stereo not given) | . | 8.2µM | . | . | . | .
Cc1cc(C(=O)NNc2ccc(C)c(C)c2)no1 | ? | ? | 23µM | ? | ? | 16µM
Cc1cc(C)cc(N=Cc2ccc([N+](=O)[O-])s2)c1 | 3.66µM | ? | 20.6µM | ? | ? | 20.6µM
O=C(CCCn1cncn1)N1CCCC(Nc2ccc(F)cc2)C1 (stereo not given) | . | . | . | . | . | .
Cc1ccccc1S(=O)(=O)NC(=O)C1(C)CCN1C(=O)Cc1ccccc1Cl (stereo not given) | / | . | . | . | . | /
COc1ccc(N(C(=O)CCl)C(C(=O)NCCc2ccccc2)c2cccs2)cc1 (stereo not given) | 3.26µM | 18.4µM | 1.64µM | 2.06µM | 7.31µM | ?
C/C(=N\N1CCN(C2c3ccccc3-c3ccccc32)CC1)c1ccncc1 | . | 18.4µM | .[9.24 µM] | . | ? | .
O=C(Nc1ccc(N2CCOCC2)cc1)c1ccc([N+](=O)[O-])o1 | 1.3µM | ? | 5.17µM | 7.31µM | . | 4.61µM
CCOc1ccc2c(ccc(/C=C/c3cc(C)c4cccnc4c3O)[n+]2C)c1 | ? | ? | 23µM | ? | ? | .
Cc1c(N=Cc2cc(Br)cc(Br)c2O)cccc1C(=O)O | . | ? | ? | 13µM | ? | ?
COc1ccc(-c2cc(C(F)(F)F)nc(N3CCCCCC3)n2)cc1 | . | . | . | . | . | 23µM
CCC(=O)N1c2ccccc2CC1C(=O)NCCCN1CCN(c2cccc(Cl)c2)CC1 (stereo not given) | / | . | / | / | . | /
